# Assay results reported in PubChem BioAssay.
# Activity calls are given as the source filed them.
# Key:
# [1] = optical density shifts of acrAB sulA E. coli – strain DRC41, OD650, 48 h, E. coli filamentation inducer project, primary screen (AID 1152); conditions: higher = more signal, called active from +8 up or from −8 down;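 further: E. coli MC1000 strain DRC41 lacking acrAB efflux pump and sulA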
# [2] = probe aLefty1 binding on compound microarray – biochemical, small-molecule microarray, 635/667 nm fluorescence, primary screen (AID 1153); conditions: higher = more signal;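 further: score merges spot fluorescence with signal-to-noise ratio from the scanned slide images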
# [3] = plasmodial surface anion channel blockers, osmotic lysis – cell-based, P. falciparum Indochina, OD700, 1 h, primary screen (AID 1154); conditions: P. falciparum Indochina infected RBC osmotic lysis, higher = more signal, called active from +8 up or from −8 down
# [4] = plasmodial surface anion channel blockers, osmotic lysis – cell-based, P. falciparum Indochina, OD700, 2 h, primary screen (AID 1155);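 further: lysis reports solute entry through the parasite surface anion channel PSAC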; conditions: P. falciparum Indochina infected erythrocytes, higher = more signal, called active from +8 up or from −8 down
# [5] = changes in parasitized red cell lysis, either direction – P. falciparum Indochina, OD700, 3 h, PSAC antagonist project, primary screen (AID 1156); conditions: P. falciparum-infected erythrocytes, osmotic lysis, higher = more signal, called active from +8 up or from −8 down
# [6] = plasmodial surface anion channel blockers, osmotic lysis – cell-based, P. falciparum Indochina, OD700, 18 h, primary screen (AID 1157); conditions: P. falciparum Indochina infected erythrocytes, osmotic lysis OD700, 18 h; higher = more signal, called active from +8 up or from −8 down
# [7] = S6 kinase pathway phospho-S6 level changes – cell-based, A549, cytoblot, luminescence, serum-stimulated, primary screen (AID 1158); conditions: 5 h, higher = more signal;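 further: serum-stimulated A549 lung adenocarcinoma cells; signal is phosphorylated S6 detected by cytoblot immunostaining with HRP secondary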
# [8] = target: NADPH oxidase 2 (Homo sapiens) (UniProt P04839); assay: compounds shifting NOX2 Amplex Red fluorescence – cell-based, HEK293-NOX2, PMA-stimulated, NOX inhibitor project, primary screen (AID 1159); conditions: 45 min, higher = more signal, called active from +8 up or from −8 down; further: test concentration not given here
# Sequence of NADPH oxidase 2 (Homo sapiens) (P04839 whole entry, looked up): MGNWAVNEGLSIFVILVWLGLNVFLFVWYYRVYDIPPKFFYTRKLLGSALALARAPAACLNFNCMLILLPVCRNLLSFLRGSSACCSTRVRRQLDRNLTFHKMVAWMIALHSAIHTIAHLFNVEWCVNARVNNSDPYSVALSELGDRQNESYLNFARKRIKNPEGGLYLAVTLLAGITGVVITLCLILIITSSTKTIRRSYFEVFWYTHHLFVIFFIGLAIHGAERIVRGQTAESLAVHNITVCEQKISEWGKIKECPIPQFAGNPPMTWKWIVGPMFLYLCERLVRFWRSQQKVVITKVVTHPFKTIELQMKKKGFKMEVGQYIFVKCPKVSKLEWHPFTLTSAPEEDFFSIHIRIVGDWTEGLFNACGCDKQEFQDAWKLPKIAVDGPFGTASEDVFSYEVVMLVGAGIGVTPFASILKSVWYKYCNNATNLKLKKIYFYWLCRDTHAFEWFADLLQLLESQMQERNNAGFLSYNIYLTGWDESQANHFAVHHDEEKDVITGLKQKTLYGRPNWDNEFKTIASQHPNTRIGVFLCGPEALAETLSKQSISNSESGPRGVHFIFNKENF
# [9] = target: NADPH oxidase 4 (Homo sapiens) (UniProt Q9NPH5); assay: compounds shifting NOX4 Amplex Red fluorescence – cell-based, HEK293-NOX4, tetracycline-induced, NOX inhibitor project, primary screen (AID 1160); conditions: HEK293-NOX4, Amplex Red H2O2 fluorescence, 45 min; higher = more signal, called active from +8 up or from −8 down
# Sequence of NADPH oxidase 4 (Homo sapiens) (Q9NPH5 whole entry, looked up): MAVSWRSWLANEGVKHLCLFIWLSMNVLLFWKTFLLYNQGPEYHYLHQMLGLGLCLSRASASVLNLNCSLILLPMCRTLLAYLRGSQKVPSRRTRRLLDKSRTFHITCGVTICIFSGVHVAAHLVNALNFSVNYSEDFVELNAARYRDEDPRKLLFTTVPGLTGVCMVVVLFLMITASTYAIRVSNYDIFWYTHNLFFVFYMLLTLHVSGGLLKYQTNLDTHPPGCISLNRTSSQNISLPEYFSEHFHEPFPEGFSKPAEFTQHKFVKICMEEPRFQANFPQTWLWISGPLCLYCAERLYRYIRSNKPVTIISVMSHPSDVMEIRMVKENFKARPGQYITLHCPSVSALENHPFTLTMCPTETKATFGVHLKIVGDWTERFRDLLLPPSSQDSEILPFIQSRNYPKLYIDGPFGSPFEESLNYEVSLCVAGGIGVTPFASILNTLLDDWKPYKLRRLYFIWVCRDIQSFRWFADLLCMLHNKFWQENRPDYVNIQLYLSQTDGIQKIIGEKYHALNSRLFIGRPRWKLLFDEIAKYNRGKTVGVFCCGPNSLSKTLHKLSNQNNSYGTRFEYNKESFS
# [10] = target: NADPH oxidase 5 (Homo sapiens) (UniProt Q96PH1); assay: compounds shifting NOX5 Amplex Red fluorescence – cell-based, HEK293-NOX5, NOX inhibitor project, primary screen (AID 1161); conditions: HEK293-NOX5, ionomycin, 45 min, higher = more signal
# Sequence of NADPH oxidase 5 (Homo sapiens) (Q96PH1 whole entry, looked up): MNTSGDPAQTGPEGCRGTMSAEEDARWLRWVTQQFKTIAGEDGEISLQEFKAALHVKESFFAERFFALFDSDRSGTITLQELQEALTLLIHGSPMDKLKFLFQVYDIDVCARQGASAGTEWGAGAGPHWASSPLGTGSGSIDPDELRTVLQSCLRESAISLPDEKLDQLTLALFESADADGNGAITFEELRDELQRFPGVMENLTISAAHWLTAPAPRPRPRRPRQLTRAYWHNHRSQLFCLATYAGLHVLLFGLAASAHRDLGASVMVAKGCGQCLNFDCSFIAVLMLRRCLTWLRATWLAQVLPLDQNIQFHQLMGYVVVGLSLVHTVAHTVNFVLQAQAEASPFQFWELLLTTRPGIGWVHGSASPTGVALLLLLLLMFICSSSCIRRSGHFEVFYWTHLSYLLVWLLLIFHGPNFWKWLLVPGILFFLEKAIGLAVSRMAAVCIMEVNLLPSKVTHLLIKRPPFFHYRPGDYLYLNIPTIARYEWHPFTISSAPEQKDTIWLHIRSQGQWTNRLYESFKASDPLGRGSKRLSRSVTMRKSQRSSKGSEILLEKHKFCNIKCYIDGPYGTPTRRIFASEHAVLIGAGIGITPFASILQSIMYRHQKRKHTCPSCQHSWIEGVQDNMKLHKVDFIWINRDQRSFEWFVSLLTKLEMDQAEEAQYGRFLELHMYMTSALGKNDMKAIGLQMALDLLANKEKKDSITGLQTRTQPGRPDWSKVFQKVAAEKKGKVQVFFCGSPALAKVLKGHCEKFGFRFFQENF
# [11] = compound effects on lung adenocarcinoma cell viability – A549, calcein-AM fluorescence, 48 h, basal, profiling panel (AID 1162); conditions: higher = more signal; further: test concentration not given here
# [12] = compound effects on differentiated 3T3-L1 adipocyte viability – cell-based, 3T3-L1 adipocytes, calcein-AM fluorescence, 48 h, basal, profiling panel (AID 1163); conditions: 3T3-L1 adipocytes viability, higher = more signal; further: test concentration not given here
# [13] = compound effects on hepatocellular carcinoma cell viability – HepG2, calcein-AM fluorescence, 48 h, basal, profiling panel (AID 1164); conditions: higher = more signal; further: test concentration not given here
# [14] = compound effects on multiple myeloma cell viability – MM1S, calcein-AM fluorescence, 48 h, basal, profiling panel (AID 1165); conditions: higher = more signal; further: test concentration not given here
# [15] = calcein-AM signal in unstimulated myeloma cells – cell-based, calcein-AM fluorescence, 48 h, PK04 Diversity Set, profiling panel (AID 1166); conditions: RPMI8226 myeloma viability, higher = more signal;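 further: cells grown under basal conditions without added stimulus; test concentration not given here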
# [16] = JC-1 mitochondrial signal, unstimulated HepG2 cells – cell-based, JC-1 fluorescence, 24 h, 100 nL compound, profiling panel (AID 1167); conditions: HepG2 mitochondrial potential, higher = more signal; further: test concentration not given here
# [17] = JC-1 mitochondrial signal, unstimulated adipocytes – cell-based, JC-1 fluorescence, 3T3-L1 adipocytes, 24 h, 100 nL compound, profiling panel (AID 1168); conditions: JC-1 mitochondrial fluorescence, higher = more signal, called active from +8 up or from −8 down; further: test concentration not given here
# [18] = JC-1 mitochondrial signal, unstimulated myeloma cells – cell-based, JC-1 fluorescence, RPMI8226, 24 h, 100 nL compound, profiling panel (AID 1169); conditions: JC-1 mitochondrial potential fluorescence, higher = more signal; further: test concentration not given here
# [19] = JC-1 mitochondrial signal, unstimulated MM1S myeloma – cell-based, JC-1 fluorescence, 24 h, 100 nL compound, profiling panel (AID 1170); conditions: MM1S mitochondrial potential, higher = more signal; further: test concentration not given here
# [20] = resazurin metabolic signal in A549 cells – cell-based, resazurin fluorescence, 24 h, PK04 Diversity Set, profiling panel (AID 1171); conditions: A549 viability, higher = more signal, called active from +8 up or from −8 down; further: test concentration not given here
SMILES,z-score [1],composite z-score [2],z-score [3],z-score [4],z-score [5],z-score [6],z-score [7],z-score [8],z-score [9],z-score [10],z-score [11],z-score [12],z-score [13],z-score [14],z-score [15],z-score [16],z-score [17],z-score [18],z-score [19],z-score [20]
O=C1O[C@H](c2ccccc2)[C@H](c2ccccc2)N2[C@H]1[C@@H](C(=O)N1CCN(c3ncccn3)CC1)[C@]1(C(=O)Nc3ccc(C#CC4=CCCCC4)cc31)[C@H]2c1ccccc1OCCO,-0.544 (inactive),1.52,1.45 (inactive),0.746 (inactive),0.774 (inactive),1.03 (inactive),-0.187,1.46 (inactive),0.867 (inactive),1.01,-1.02,1.09,-0.769,-2.23,-1.72,-0.915,2.88 (inactive),-1.18,-1.01,-1.34 (inactive)
CC(C)CN1C(=O)[C@@]2(c3ccc([N+](=O)[O-])cc3)CC(=O)N(C3CCCCC3)[C@@H]2c2ccc(CO)cc21,0.511 (inactive),-0.191,0.531 (inactive),0.437 (inactive),0.0909 (inactive),0.523 (inactive),-0.277,-0.717 (inactive),-0.778 (inactive),-0.209,-0.651,0.16,-0.403,0.246,0.0529,0.0665,-0.339 (inactive),0.603,-0.214,-0.881 (inactive)
C=C(CCCC)/C(=C/C[C@H](OC(C)=O)c1ccc(OCCO)cc1)c1cnc2ccccc2c1,0.621 (inactive),0.0999,22 (active),6 (inactive),1.23 (inactive),1.04 (inactive),-0.1,-2.53 (inactive),-0.429 (inactive),-2.06,-0.138,0.0248,-0.257,-2.17,-0.861,1.91,-1.26 (inactive),-0.108,-0.552,1.24 (inactive)
CCCCN1CC=CC23O[C@@H]4C=CCOC(=O)[C@@H]4[C@H]2C(=O)N(CCCCCCO)[C@@H]3C1=O (stereo not given in full),-0.413 (inactive),-0.195,2.08 (inactive),0.393 (inactive),1.09 (inactive),0.405 (inactive),0.133,1.09 (inactive),-0.282 (inactive),1.63,0.327,-1.36,0.215,0.546,0.569,-0.71,-0.228 (inactive),0.76,-0.12,-0.499 (inactive)
[N-]=[N+]=Nc1ccccc1C[C@@]1(C(=O)N2CCCCC2)N=C(c2ccc(OCCCO)cc2)O[C@@H]1c1ccccc1,2.42 (inactive),0.0227,26.6 (active),18.4 (active),2.78 (inactive),2.31 (inactive),0.159,-0.0547 (inactive),0.951 (inactive),-1.31,0.93,0.699,1.02,-2.38,-4.45,0.819,0.883 (inactive),-1.19,0.992,1.41 (inactive)
COCCCNC(=O)[C@@]1(Cc2ccccc2)N=C(c2ccc(OCCCO)cc2)O[C@H]1c1ccccc1CN=[N+]=[N-],0.576 (inactive),0.272,14.3 (active),1.83 (inactive),1.75 (inactive),0.94 (inactive),-0.443,-4.56 (inactive),-0.271 (inactive),-0.67,0.925,-0.703,0.941,-0.0943,-1.75,1.31,0.571 (inactive),-1.26,-0.918,-0.484 (inactive)
O[C@@H](Cc1ccccc1)[C@@H](/C=C/C1CC1)NCc1cccc(Cl)c1,-1.12 (inactive),-0.0295,1.27 (inactive),1.03 (inactive),0.972 (inactive),0.721 (inactive),0.528,-0.115 (inactive),-0.302 (inactive),-2.08,0.399,-0.15,-1.39,-3.35,-2.71,-0.626,0.713 (inactive),-1.01,-1.7,-0.707 (inactive)
COC(=O)[C@@]1(Cc2ccccc2)[C@H]2c3cc(C(=O)N(C)C)n(CCc4c[nH]c5ccc(O)cc45)c3C[C@H]2CN1C(=O)c1ccccc1,0.263 (inactive),-0.0831,7.05 (inactive),-0.38 (inactive),0.102 (inactive),-1.32 (inactive),1.82,-2.52 (inactive),-7 (inactive),-2.41,-0.206,0.389,1.22,-0.988,-0.235,-1.3,-0.215 (inactive),-0.532,-1.57,0.349 (inactive)
